HT1080-NT tox: qHTS for induction of synthetic lethality in tumor cells producing 2HG: qHTS for the HT-1080-NT fibrosarcoma cell line; HT-1080-NT fibrosarcoma viability, CellTiter-Glo ATP luminescence, 48 h; Potency, µM (top dose mostly 46.1 µM), inactives show top-dose activity, negative = less viability, most hits filed as cytotoxic; 1.6% of 360,000 active;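 further: NT is the 2HG producing partner of a matched IDH1 knockdown line; 0% = DMSO-treated cells and -100% = media-only wells without cells; nearly all actives have a fitted effect of over 55% in size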
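Compounds were tested in concentration-response format on HT-1080-NT cells for 48 hours at 37 degrees C. Cell viability came from CellTiter-Glo luminescence; curves were classified by r2, response magnitude and activity.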
HT1080 IDH1KD tx: qHTS for induction of synthetic lethality in tumor cells producing 2HG: qHTS for the HT-1080-IDH1KD cell line | AID 686971, 2013 | Potency, µM (series often up to 46.1 µM), without a hit: at the highest dose activity, negative = toxicity, actives largely listed as cytotoxic | HT-1080 IDH1 knockdown viability, ATP luminescence, 48 h | 2% of 360,000 active;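 further: 0% = DMSO wells and -100% = cell-free medium wells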
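Viability of IDH1-knockdown HT-1080 fibrosarcoma cells was assessed by CellTiter-Glo after 48 h at 37 °C with titrated compound; concentration-effect curves were classified by fit quality and response size.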
ATXN2 expr inh: Primary qHTS for Inhibitors of ATXN expression; HEK-293 ATXN2-luciferase reporter, luminescence, 24 h; Potency, µM (doses to about 57 µM), for inactives: at the highest dose activity change, negative = inhibition, actives largely listed as inhibitors; 0.72% of 360,000 active; AID 1745845, 2022; further: on the % scale 0 is the no-effect control and ±100 the full control effect; nearly all actives have a fitted effect of over 55% in size
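qHTS (up to 57 uM final) was run with 24 h compound exposure of reporter cells at 37 °C. Each well was multiplexed: SteadyGlo luminescence measured ATXN2-luciferase expression after a fluorogenic Gly-Phe-AFC viability readout (25 uM final).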
KB-V1 cytotox: qHTS assay for MDR1-selective chemotherapeutics: Primary screen using the drug-selected MDR subline cells KB-V1 | KB-V1 MDR cells viability, CellTiter-Glo, 72 h | 3.4% of 400,000 active | Potency, µM (top dose mostly 46.1 µM), most hits filed as cytotoxic; further: on the % scale 0 is the no-effect control and ±100 the full control effect; nearly all actives have a fitted effect of over 60% in size
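KB-V1 cells (P-gp-expressing MDR subline of KB-3-1) in phenol-red-free DMEM with 10% FBS were exposed to library compounds over a concentration series for 72 h at 37 degrees C. Viability read by CellTiter-Glo luminescence; concentration-effect curves fitted after normalization.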
S2 tox: Viability Counterscreen for Primary qHTS for Inhibitors of ATXN expression; S2 cells (HEK-293 line with an ATXN2-luciferase reporter) viability, CellTiter-Fluor protease fluorescence, 24 h; 0.49% of 400,000 active; Potency, µM (series often up to 56.7 µM), most hits filed as cytotoxic; AID 651635, 2014; further: nearly all actives have a fitted effect of over 40% in size
KB-3-1 cytotox: qHTS assay for MDR1-selective chemotherapeutics: Primary screen using the parental adenocarcinoma cell KB-3-1 | Potency, µM (titrated, usually from 46.1 µM), actives largely listed as cytotoxic | AID 1347075, 2019 | 1.4% of 400,000 active | KB-3-1 viability, CellTiter-Glo ATP luminescence, 72 h; further: on the % scale 0 is the no-effect control and ±100 the full control effect; nearly all actives have a fitted effect of over 60% in size
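Viability of parental KB-3-1 cells, measured by CellTiter-Glo luminescence, followed a 72 h incubation at 37 °C with pinned compounds in phenol-red-free DMEM containing 10% FBS.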
Starred values were filed as active, the others as inactive. Hits are enriched below; roughly 6.2% of the tested compounds scored in any of these assays. The call rests on the fitted dose curve; in most records, active means well fitted curve in the direction sought with a large enough effect; inconclusive means small, poorly fitted or top-dose-only effect, or another doubt; inactive means no such curve, though single readings can be large; an effect the other way counts as inactive or inconclusive. Potency means the concentration at half of the fitted maximal effect.

`O=C(Nc1ccc(Cl)c(S(=O)(=O)N2CCOCC2)c1)c1ccc(Cl)nc1` gave HT1080-NT tox -4%, HT1080 IDH1KD tx -13%, ATXN2 expr inh inconclusive, KB-V1 cytotox inconclusive, S2 tox inconclusive and KB-3-1 cytotox inconclusive.
For Cc1cccc(C)c1NC(=S)N=Nc1c(O)n(C)c2ccc(S(=O)(=O)N3CCOCC3)cc12 the results were HT1080-NT tox 8%, HT1080 IDH1KD tx 1%, ATXN2 expr inh inconclusive, KB-V1 cytotox 3.7µM*, S2 tox inactive and KB-3-1 cytotox inconclusive.
Screening Cc1cc(C(=O)Nc2nc3c(s2)CCCC3)no1 returned HT1080-NT tox 0%, HT1080 IDH1KD tx 11%, ATXN2 expr inh -35%, KB-V1 cytotox 16µM*, S2 tox inactive and KB-3-1 cytotox inactive.
For Cc1cccc(NC(=O)CN(C)S(=O)(=O)c2ccc3c(c2)c(=O)n(C)c(=O)n3C)c1C the results were ATXN2 expr inh 1%, KB-V1 cytotox inactive, S2 tox inactive and KB-3-1 cytotox inactive.
`CCN(N=O)c1ccc(/C=C2\C=Cc3ccccc32)cc1` gave KB-V1 cytotox inconclusive and KB-3-1 cytotox inactive.
Screening CCCCNS(=O)(=O)c1ccc2nc(SCC(=O)Nc3sccc3C#N)[nH]c2c1 returned HT1080-NT tox inconclusive, HT1080 IDH1KD tx 21µM*, ATXN2 expr inh inconclusive, KB-V1 cytotox inactive, S2 tox inconclusive and KB-3-1 cytotox inconclusive.
`Cc1ccc(S(=O)(=O)c2nnn(CC(=O)Nc3ccccc3C)c2N)cc1` gave ATXN2 expr inh 3%, KB-V1 cytotox inconclusive, S2 tox inactive and KB-3-1 cytotox 16µM*.
Screening Cc1cc(NC(=O)CSc2nc(-c3ccc(Cl)cc3)cs2)no1 returned HT1080-NT tox inconclusive, HT1080 IDH1KD tx inconclusive, ATXN2 expr inh -23%, KB-V1 cytotox inactive, S2 tox inactive and KB-3-1 cytotox inactive.
CCCCNc1nc2c(-c3cccc(C)c3)nnn2c2ccccc12 was read as ATXN2 expr inh 8%, KB-V1 cytotox inactive, S2 tox inactive and KB-3-1 cytotox inactive.
`COc1ccc(C(=O)CC(Nc2ccc([N+](=O)[O-])cc2)c2ccc(OC)cc2)cc1` (stereo not given) gave HT1080-NT tox -9%, HT1080 IDH1KD tx inconclusive, ATXN2 expr inh 6%, KB-V1 cytotox 10µM*, S2 tox inactive and KB-3-1 cytotox inactive.
`O=C(O)Cc1sc(Nc2ccccc2Cl)nc1-c1ccccc1` gave ATXN2 expr inh 45%, KB-V1 cytotox inconclusive, S2 tox inactive and KB-3-1 cytotox inactive.
For CN(C)c1ccc(/C=C2/CCCc3c2nc2ccccc2c3C(=O)O)cc1 the results were KB-V1 cytotox inactive and KB-3-1 cytotox inactive.
O=C(CCCn1c(=O)oc2ccccc21)N1CCN(c2ccc(F)cc2)CC1 was read as HT1080-NT tox 9%, HT1080 IDH1KD tx 7%, ATXN2 expr inh -11%, KB-V1 cytotox inactive, S2 tox inactive and KB-3-1 cytotox inactive.
For O=C(OCc1cc(=O)n2cc(Br)ccc2n1)C1COc2ccccc2O1 (stereo not given) the results were HT1080-NT tox 2%, HT1080 IDH1KD tx 10%, ATXN2 expr inh 0%, KB-V1 cytotox inactive, S2 tox inactive and KB-3-1 cytotox inactive.
CNc1ncc(-c2nnnn2-c2ccccc2)c(-c2ccccc2)n1 was read as HT1080-NT tox -2%, HT1080 IDH1KD tx -18%, KB-V1 cytotox 21µM*, S2 tox inconclusive and KB-3-1 cytotox inactive.
`CC1c2cc3c(cc2CCN1CC(=O)Nc1ccccc1)OCCCO3` (stereo not given) gave HT1080-NT tox -28%, HT1080 IDH1KD tx -3%, ATXN2 expr inh -17%, KB-V1 cytotox inconclusive, S2 tox inactive and KB-3-1 cytotox inconclusive.
For COc1ccccc1CNCc1ccc(OC)c2ccccc12 the results were HT1080-NT tox 15µM*, HT1080 IDH1KD tx -58%, ATXN2 expr inh -24%, KB-V1 cytotox inconclusive, S2 tox inactive and KB-3-1 cytotox inactive.
C#C[C@]1(O)CC[C@H]2[C@@H]3CCc4cc(OC)ccc4[C@H]3CC[C@@]21C was read as HT1080-NT tox 17%, HT1080 IDH1KD tx -1%, ATXN2 expr inh 2%, KB-V1 cytotox inactive, S2 tox inactive and KB-3-1 cytotox inactive.
Screening CCOc1ccc(-c2nnn(CC(=O)NCc3ccco3)n2)cc1 returned HT1080-NT tox -11%, HT1080 IDH1KD tx -13%, ATXN2 expr inh 17%, KB-V1 cytotox inconclusive, S2 tox inactive and KB-3-1 cytotox inconclusive.
For O=C(NC1CCC(n2cc(C(=O)NC3CC3)nn2)CC1)C(=O)c1ccccc1 (stereo not given) the results were S2 tox inactive.
Cn1nc(C(C)(C)C)cc1C(=O)N1CCCCC1c1cc(C(=O)NCc2ccccc2)no1 (stereo not given) was read as HT1080-NT tox -2%, HT1080 IDH1KD tx inconclusive, ATXN2 expr inh -14%, KB-V1 cytotox 9.2µM*, S2 tox inactive and KB-3-1 cytotox inconclusive.
`COc1cccc(N2CCN(C(=O)c3c4c(nc5ccccc35)C(=O)N(C3CCCCC3)C4)CC2)c1` gave KB-V1 cytotox inactive and KB-3-1 cytotox inactive.
Screening COc1ccc(-c2noc(-c3ccc(N4CCC(C)CC4)c([N+](=O)[O-])c3)n2)cc1OC returned ATXN2 expr inh 5%, KB-V1 cytotox inconclusive, S2 tox inactive and KB-3-1 cytotox inactive.
CCC(C)(C(=O)NC1CCCCC1)N(Cc1ccco1)C(=O)c1ccc2c(c1)OCO2 (stereo not given) was read as HT1080-NT tox -1%, HT1080 IDH1KD tx -5%, ATXN2 expr inh -8%, KB-V1 cytotox 12µM*, S2 tox inconclusive and KB-3-1 cytotox inactive.
For Cc1ccc2c(c1)nnn2C1CCN(S(=O)(=O)c2ccc(C(=O)N(C)C)cc2)CC1 the results were HT1080-NT tox 0%, HT1080 IDH1KD tx -14%, ATXN2 expr inh 0%, KB-V1 cytotox 9.2µM*, S2 tox inactive and KB-3-1 cytotox inconclusive.
Screening COCCn1c(C)cc(O)c(C(c2ccccc2OC)N2CCCCC2)c1=O (stereo not given) returned KB-V1 cytotox inactive and KB-3-1 cytotox inactive.
CC1CCCN(c2nc3c(c(=O)n(C)c(=O)n3C)n2CCSc2nc3ccccc3o2)C1 (stereo not given) was read as HT1080-NT tox -1%, HT1080 IDH1KD tx 0%, ATXN2 expr inh -11%, KB-V1 cytotox 2.6µM*, S2 tox inactive and KB-3-1 cytotox inactive.

Screening data from PubChem.
